± gives the standard deviation of the averaged measurements. Over roughly 33,000 sequences, “E-score (dimensionless, -0.5 to 0.5)” has its median near -0.049; the highest 2% begin near 0.37. Many of the other results were omitted from the sample, so the highest values are more common in it than they were.
Tested on: T1, PmTbr T-box DNA-binding domain (GST fusion)
T1 sequence: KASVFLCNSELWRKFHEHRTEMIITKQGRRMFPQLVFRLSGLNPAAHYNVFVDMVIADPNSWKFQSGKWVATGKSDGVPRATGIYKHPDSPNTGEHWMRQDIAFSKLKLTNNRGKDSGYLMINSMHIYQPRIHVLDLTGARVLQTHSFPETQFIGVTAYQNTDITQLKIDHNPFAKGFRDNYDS
Assay: PBM E-score of 8-mer (E-score (dimensionless, -0.5 to 0.5)); Tbr is Tbrain of the sea star Patiria miniata (Pm) or the sea urchin Strongylocentrotus purpuratus (Sp); higher = stronger binding preference
Conditions: the construct has about 5 more residues each side
Procedure: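 Universal protein-binding microarray (Agilent AMADID 016060, 60-bp probes with a 35-bp variable region) incubated with 200 nM GST-fused Patiria miniata Tbr T-box DNA-binding domain (residues 272-466) in PBS pH 7.5. Scored for every ungapped 8-mer (given with its reverse complement) by the Universal PBM Analysis Suite as E-score (modified Wilcoxon-Mann-Whitney enrichment, range -0.5 to 0.5; >0.45 counts as bound) and Z-score of median probe intensity. Two replicate arrays (datasets 1 and 2).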

Sequence | PBM E-score of 8-mer
ACTATGCC | -0.0992 ± 0.096
AAGTCATA | -0.0653 ± 0.022
ACGGTGTC | 0.26 ± 0.076
ACGCAGTA | -0.0663 ± 0.018
CACCAATA | 0.224 ± 0.056
CCTGAGAG | 0.208 ± 0.03
AACACCTT | 0.4857 ± 0.0013
ATCGCGAC | 0.26 ± 0.021
GAGGCCTA | -0.176 ± 0.014
CCCAAGCC | -0.228 ± 0.037
AACACCCA | 0.348 ± 0.029
CACCTCCC | 0.423 ± 0.0044
GGTGCTCA | -0.112 ± 0.025
GATAGCCA | -0.257 ± 0.028
AATGTTCC | -0.191 ± 0.0029
CATGTCAA | -0.00945 ± 0.065
TACCCATA | -0.104 ± 0.024
AACACGTG | 0.38 ± 0.016
CGTTCGCA | 0.38 ± 0.037
AGAGGTGC | 0.411 ± 0.0084
AGGAGGTA | -0.0739 ± 0.034
AGGCAGCG | -0.0107 ± 0.078
ATGTGCGA | 0.4691 ± 0.0032
CGGCGCGA | 0.317 ± 0.034
GGTGTCTA | 0.376 ± 0.007

Sequence | PBM E-score of 8-mer
AGTGTGAA | 0.48836 ± 0.00035
CGGCGTGA | 0.327 ± 0.0041
GATCGCGC | 0.289 ± 0.018
GGTCGACC | -0.253 ± 0.033
CCTTGAGC | -0.11 ± 0.019
GGCTAACA | 0.179 ± 0.019
CGAGGTCC | -0.166 ± 0.06
GGGCGCGA | 0.409 ± 0.02
CGTGTTTC | 0.126 ± 0.034
CGCCAAGC | 0.0166 ± 0.082
CGTGCGCA | 0.0827 ± 0.019
GACTGCGC | -0.107 ± 0.044
ACACTTAA | 0.362 ± 0.031
ATGAATCA | -0.129 ± 0.0053
CAGTGACA | 0.338 ± 0.0041
GGCACCCC | 0.244 ± 0.03
AGACCACT | -0.234 ± 0.093
CGCGCTCA | 0.13 ± 0.034
TAGTGAAA | 0.144 ± 0.048
CGTGTGGA | 0.284 ± 0.0037
CAATCTAC | -0.0883 ± 0.0018
TCCATCGA | -0.121 ± 0.022
AGCCGACA | 0.165 ± 0.007
AGAGGGTC | -0.202 ± 0.011
CTGAGAAC | -0.052 ± 0.016

Sequence | PBM E-score of 8-mer
CTTACACC | 0.395 ± 0.013
AGTAGGTA | -0.0493 ± 0.079
GGGGTGTA | 0.175 ± 0.0049
CATGTCAC | 0.352 ± 0.0093
ACTGGCAC | 0.264 ± 0.015
CTTTCGGA | -0.0447 ± 0.021
AGGCGTGC | 0.158 ± 0.011
CACCTGGC | 0.427 ± 0.007
CGAAATTC | 0.0215 ± 0.011
AACACATT | 0.389 ± 0.028
AGGTTATG | 0.0583 ± 0.03
CCGCTGAA | -0.279 ± 0.04
GGCTGGAA | -0.127 ± 0.064
CGTTGACA | 0.405 ± 0.0049
CTGTTACA | 0.197 ± 0.0076
ATCACCCA | 0.276 ± 0.021
CACCCAAG | 0.263 ± 0.023
ATTCACCA | 0.0566 ± 0.052
ATTAGCGG | 0.121 ± 0.025
TACACCAA | 0.0439 ± 0.018
CGCGAACC | 0.328 ± 0.0044
ACGCGCGC | 0.157 ± 0.033
TGTCAACA | 0.378 ± 0.0046
ACACCTTG | 0.481 ± 0.0055
CAGGGTGC | 0.271 ± 0.036

Sequence | PBM E-score of 8-mer
TACACTCA | -0.0251 ± 0.036
CGAAAGCC | -0.0801 ± 0.046
CACACACC | 0.428 ± 0.021
CTAGTGCA | 0.173 ± 0.0046
ATTGTCAA | 0.248 ± 0.039
AGGTGACG | 0.4629 ± 0.0014
AGGCGTTC | 0.0817 ± 0.053
CATTCACC | -0.0785 ± 0.054
AGCGTGAC | 0.3524 ± 0.0023
CGGGGTTA | -0.195 ± 0.071
TACCTATA | -0.137 ± 0.041
CGTGCTAA | 0.378 ± 0.021
AGGGCAAG | -0.2 ± 0.018
AGTGTTTA | 0.258 ± 0.043
CGCCTAAG | 0.0221 ± 0.02
GAAGTTAA | 0.0494 ± 0.064
AGCGCGAC | 0.242 ± 0.003
AGGTCACA | 0.27 ± 0.017
AAACAGGG | -0.081 ± 0.025
GGTGTGGA | 0.432 ± 0.015
CAAGGTGG | 0.323 ± 0.03
GATTTGGC | 0.249 ± 0.01
CTGCGAAC | 0.324 ± 0.013
AGCAGCGA | -0.0709 ± 0.041
ACGGTGAT | 0.202 ± 0.0041

Sequence | PBM E-score of 8-mer
GAAACCGA | -0.0132 ± 0.073
ATTGCTCG | -0.0286 ± 0.034
AATACTTG | -0.0724 ± 0.093
CACTTAAA | 0.158 ± 0.01
GTCAAAAA | 0.0926 ± 0.056
CAGTGTCA | 0.31 ± 0.017
ATCTTAGA | -0.0793 ± 0.081
GTGACAAA | 0.428 ± 0.029
GGAGAGCC | -0.27 ± 0.039
CTCACGCC | 0.3929 ± 0.00041
CGCTTGAA | -0.191 ± 0.056
AGTGCGAT | 0.427 ± 0.0052
CTACAGGC | -0.125 ± 0.0056
CTTCGCAC | 0.454 ± 0.019
GGACACCA | 0.0777 ± 0.029
ATAACACA | 0.3597 ± 0.0034
CGACGGGA | -0.129 ± 0.036
CAAGGTAA | 0.00125 ± 0.13
CCCACCTC | 0.2907 ± 0.0021
ATGTGTGC | 0.219 ± 0.016
ATTTGGTC | -0.154 ± 0.024
AGGGTGAC | 0.326 ± 0.031
CCTGACAC | 0.435 ± 0.0077
ATCAGGTG | 0.404 ± 0.0092
AACCTGAG | 0.0264 ± 0.17

Sequence | PBM E-score of 8-mer
AACTTAAT | -0.0144 ± 0.063
CCCGGTCG | -0.111 ± 0.059
GGTGCCAC | 0.398 ± 0.015
CGGCCTAA | -0.0861 ± 0.036
CCCAAGGG | -0.052 ± 0.028
GATAGGCA | -0.121 ± 0.014
CACCTCCA | 0.423 ± 0.0067
GTGTCACA | 0.445 ± 0.0066
AACAAGCT | -0.168 ± 0.035
ATTGTCAG | 0.134 ± 0.026
GCGGGTTA | 0.0385 ± 0.009
AATTCGCT | 0.00911 ± 0.0077
CACACTTA | 0.4445 ± 0.0038
ACTATGCT | 0.00416 ± 0.025
CCATATAC | -0.00383 ± 0.065
AGTGTCGG | 0.38 ± 0.0074
ATGGCGGA | -0.225 ± 0.027
GAAGCTCC | -0.342 ± 0.041
TATGATGA | -0.156 ± 0.037
GGTGTTAC | 0.4752 ± 0.00012
ATGGACTG | -0.165 ± 0.016
ACATATCC | -0.0724 ± 0.065
CCCCTCCG | 0.137 ± 0.019
CCAGCTGA | -0.0424 ± 0.022
GCCATAGA | -0.0661 ± 0.067

Sequence | PBM E-score of 8-mer
ACTAACAG | 0.216 ± 0.045
GATACAGC | -0.197 ± 0.018
ATGTGAGC | 0.0849 ± 0.0062
ATCAGAAG | -0.0178 ± 0.033
ATGCTCGG | 0.00834 ± 0.022
ACTCGCGC | 0.29 ± 0.014
AACAGGTG | 0.4042 ± 0.00081
CGGTGCGA | 0.35 ± 0.017
ATGTGTCG | 0.402 ± 0.0094
AATCGCAT | 0.0479 ± 0.038
CACATCAG | 0.162 ± 0.035
ACCCAGTA | -0.234 ± 0.012
GTGAGAAA | 0.458 ± 0.012
CTGTCGAA | 0.125 ± 0.0096
ACTGAACG | -0.315 ± 0.091
CCCAAACG | -0.119 ± 0.045
CCATACTC | 0.0602 ± 0.026
GATATAAC | 0.115 ± 0.0035
CAACTCTG | 0.16 ± 0.08
CGATTCAC | 0.143 ± 0.0046
CACACATC | 0.381 ± 0.035
CCTAACAG | 0.128 ± 0.033
CTCCTCAG | -0.0996 ± 0.015
AGTTGACA | 0.407 ± 0.008

From the supplement of paper PMC4166925
